# Test results taken from PubChem BioAssay.
# Active and inactive are the calls of the source.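 The calls were made as follows, unless noted: active = normalized viability below 100% at a tested concentration; inactive = the rest.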
# Experiments:
# [1] = growth inhibition, single agent or in combination, cell-based, chromothripsis tumors, cisplatin or BGB combos (AID 1671449; in the data active = inhibition above about 80%;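 also: cells exposed for 96 hours; 0% = vehicle DMSO and 100% = killing by high DMSO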); settings: LFS_MB_P medulloblastoma cells
# [2] = growth inhibition, single agent and combos, cell-based, chromothripsis tumors, cisplatin or BGB combos (AID 1671450; in the data active = inhibition above about 80%;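 also: cells exposed to compound for four days; 0% = vehicle DMSO and 100% = cell killing by high DMSO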); settings: HDN33 neuroblastoma cells, stronger effect = higher value
# [3] = growth inhibition, single agents and combos, ICB984, cell-based, cisplatin or BGB combos, synergistic combos for chromothripsis tumors (AID 1671451; call rule not given here;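 also: cells exposed for 96 hours before readout; 0% = vehicle DMSO and 100% = killing by high DMSO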); settings: ICB984 medulloblastoma cells, drug combinations, stronger effect = higher value
# [4] = growth inhibition, single agents and combos, HTB85, cell-based, BGB or cisplatin IC20 combos, synergistic combos for chromothripsis tumors (AID 1671453; in the data active = inhibition above about 80%;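 also: cells exposed for 96 hours before readout; 0% = vehicle DMSO and 100% = high DMSO killing control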); settings: HTB85 osteosarcoma cells, drug combinations, stronger effect = higher value
# [5] = growth inhibition, MDA-MB-436, cell-based, BGB or cisplatin combos, synergistic combos for chromothripsis tumors (AID 1671458; call rule not given here;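 also: cells exposed for 96 hours; 0% = vehicle DMSO and 100% = killing by high DMSO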); settings: MDA-MB-436 breast carcinoma growth inhibition, drug combinations, stronger effect = higher value
# [6] = BT084 cell growth, single and combined drugs, ICGC_MB145, cisplatin and BGB IC40 combos (AID 1671461; in the data active = inhibition above about 80%;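 also: cells exposed to drugs for 96 hours; 0% = vehicle DMSO and 100% = high DMSO full killing control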); settings: BT084 medulloblastoma cells, drug combinations, stronger effect = higher value
# [7] = RCMB18 cell growth, single agent and combined, cisplatin and BGB IC40 combos (AID 1671462; in the data active = inhibition above about 80%;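 also: cells exposed to compound for four days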); settings: RCMB18 medulloblastoma cells, stronger effect = higher value
# [8] = CRL1545 cell growth, single agent and combined, cisplatin and BGB IC20 combos (AID 1671464; in the data active = inhibition above about 80%;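 also: cells exposed to compound for 96 hours before readout; 0% = vehicle DMSO and 100% = high DMSO killing control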); settings: CRL1545 osteosarcoma cells, stronger effect = higher value
# [9] = drug combination growth inhibition, ovarian cancer – cell-based, oncology-focused library, rucaparib conditional, profiling panel (AID 1508598); settings: patient-derived ovarian cancer cells, CellTiter-Glo viability, 144 h, stronger effect = lower value
# [10] = measured here: with BGB IC20 combination, at 0.5 µM
# [11] = measured here: with cisplatin IC20 combination, at 0.5 µM
smiles,measurement,setting,value
Nc1nc(OCc2cc(Br)cs2)c2[nH]cnc2n1,inhibition,"[1]; at 0.5 µM, stronger effect = higher value",-8.6% (inactive)
same,inhibition,"[1]; measured here: combination with BGB IC20, at 0.005 µM",6.06%
same,inhibition,"[1]; measured here: combination with BGB IC40, at 0.005 µM",-17.9%
same,inhibition,"[1]; measured here: combination with BGB IC40, at 0.05 µM",-7.49%
same,inhibition,"[1]; measured here: combination with cisplatin, at 0.5 µM, stronger effect = higher value",-32.7%
same,inhibition,"[1]; measured here: combination with cisplatin, at 5 µM, stronger effect = higher value",3.43%
same,inhibition,"[2]; BGB combo, at 5 µM",-14.7%
same,inhibition,[2]; at 0.5 µM,-12.4% (inactive)
same,inhibition,"[2]; cisplatin combo, at 5 µM",-19.8%
same,inhibition,[2]; [10],-15.1%
same,inhibition,[2]; [11],-16.6%
same,inhibition,"[2]; single agent, at 5 µM",-22.4%
same,inhibition,"[3]; BGB IC20 combo, at 0.005 µM",-4.27%
same,inhibition,"[3]; BGB IC40 combo, at 0.005 µM",-37.5%
same,inhibition,"[3]; BGB IC40 combo, at 0.05 µM",-11.8%
same,inhibition,[3]; at 0.5 µM,-22.3% (inactive)
same,inhibition,"[3]; cisplatin combo, at 0.05 µM",-16.3%
same,inhibition,"[3]; cisplatin combo, at 0.5 µM",-26.5%
same,inhibition,"[3]; cisplatin combo, at 5 µM",-13.8%
same,inhibition,"[3]; measured here: 5 uM single agent, at 5 µM",4.33%
same,inhibition,[4]; at 0.5 µM,-18.8% (inactive)
same,inhibition,"[4]; measured here: with BGB IC20, at 0.5 µM",-10.7%
same,inhibition,"[4]; measured here: with BGB IC20, at 5 µM",-21.3%
same,inhibition,"[4]; measured here: with cisplatin IC20, at 0.5 µM",-23.3%
same,inhibition,"[4]; measured here: with cisplatin IC20, at 5 µM",-10.7%
same,inhibition,"[4]; single agent, at 5 µM",-17.4%
same,inhibition,[5]; at 0.5 µM,-3.23% (inactive)
same,inhibition,"[5]; measured here: BGB combination, at 0.5 µM",4.51%
same,inhibition,"[5]; measured here: BGB combination, at 5 µM",3.71%
same,inhibition,"[5]; measured here: cisplatin combination, at 0.5 µM",-3.58%
same,inhibition,"[5]; measured here: cisplatin combination, at 5 µM",5.35%
same,inhibition,[6]; at 0.5 µM,-0.821% (inactive)
same,inhibition,"[6]; cisplatin combination, at 0.5 µM",-10.5%
same,inhibition,"[6]; cisplatin combination, at 5 µM",2.83%
same,inhibition,"[6]; measured here: BGB IC40 combination 0.05 uM, at 0.05 µM",-9.82%
same,inhibition,"[6]; single agent, at 5 µM",4.08%
same,inhibition,[7]; at 0.5 µM,-7.44% (inactive)
same,inhibition,"[7]; cisplatin combo, at 5 µM",-2.67%
same,inhibition,"[7]; measured here: BGB IC40 combination, at 0.05 µM",1.72%
same,inhibition,"[7]; measured here: combination with cisplatin, at 0.5 µM",-25.9%
same,inhibition,"[7]; single agent, at 5 µM",-0.712%
same,inhibition,[8]; at 0.5 µM,-8.12% (inactive)
same,inhibition,[8]; [10],-32.5%
same,inhibition,[8]; [11],4.06%
same,inhibition,"[8]; single agent, at 0.05 µM",5.05%
same,inhibition,"[8]; single agent, at 5 µM",-19.6%
Cc1cc(CS(=O)(=O)c2ccccc2)cc(OCc2ccc(CN3CCC[C@@H]3CO)cc2)c1,viability,"[9]; at 0.000305 µM, OCI-C5x cells, with rucaparib 10 µM, 100% = cells with rucaparib alone",111% (inactive)
same,viability,"[9]; at 0.000305 µM, OCI-C5x cells, without rucaparib",109% (inactive)
same,viability,"[9]; at 0.000305 µM, OCI-P5x cells, with rucaparib 20 µM, 100% = cells with rucaparib alone",97% (active)
same,viability,"[9]; at 0.000305 µM, OCI-P5x cells, without rucaparib",106% (inactive)
same,viability,"[9]; at 0.00122 µM, OCI-C5x cells, with rucaparib 10 µM, 100% = cells with rucaparib alone",113% (inactive)
same,viability,"[9]; at 0.00122 µM, OCI-C5x cells, without rucaparib",120% (inactive)
same,viability,"[9]; at 0.00122 µM, OCI-P5x cells, with rucaparib 20 µM, 100% = cells with rucaparib alone",103% (inactive)
same,viability,"[9]; at 0.00122 µM, OCI-P5x cells, without rucaparib",108% (inactive)
same,viability,"[9]; at 0.00488 µM, OCI-C5x cells, with rucaparib 10 µM, 100% = cells with rucaparib alone",111% (inactive)
same,viability,"[9]; at 0.00488 µM, OCI-C5x cells, without rucaparib",127% (inactive)
same,viability,"[9]; at 0.00488 µM, OCI-P5x cells, with rucaparib 20 µM, 100% = cells with rucaparib alone",99.4% (active)
same,viability,"[9]; at 0.00488 µM, OCI-P5x cells, without rucaparib",107% (inactive)
same,viability,"[9]; at 0.0195 µM, OCI-C5x cells, with rucaparib 10 µM, 100% = cells with rucaparib alone",116% (inactive)
same,viability,"[9]; at 0.0195 µM, OCI-C5x cells, without rucaparib",116% (inactive)
same,viability,"[9]; at 0.0195 µM, OCI-P5x cells, with rucaparib 20 µM, 100% = cells with rucaparib alone",107% (inactive)
same,viability,"[9]; at 0.0195 µM, OCI-P5x cells, without rucaparib",103% (inactive)
same,viability,"[9]; at 0.0781 µM, OCI-C5x cells, with rucaparib 10 µM, 100% = cells with rucaparib alone",123% (inactive)
same,viability,"[9]; at 0.0781 µM, OCI-C5x cells, without rucaparib",125% (inactive)
same,viability,"[9]; at 0.0781 µM, OCI-P5x cells, with rucaparib 20 µM, 100% = cells with rucaparib alone",99.2% (active)
same,viability,"[9]; at 0.0781 µM, OCI-P5x cells, without rucaparib",108% (inactive)
same,viability,"[9]; at 0.313 µM, OCI-C5x cells, with rucaparib 10 µM, 100% = cells with rucaparib alone",116% (inactive)
same,viability,"[9]; at 0.313 µM, OCI-C5x cells, without rucaparib",111% (inactive)
same,viability,"[9]; at 0.313 µM, OCI-P5x cells, with rucaparib 20 µM, 100% = cells with rucaparib alone",106% (inactive)
same,viability,"[9]; at 0.313 µM, OCI-P5x cells, without rucaparib",109% (inactive)
same,viability,"[9]; at 1.25 µM, OCI-C5x cells, with rucaparib 10 µM, 100% = cells with rucaparib alone",117% (inactive)
same,viability,"[9]; at 1.25 µM, OCI-C5x cells, without rucaparib",123% (inactive)
same,viability,"[9]; at 1.25 µM, OCI-P5x cells, with rucaparib 20 µM, 100% = cells with rucaparib alone",99.2% (active)
same,viability,"[9]; at 1.25 µM, OCI-P5x cells, without rucaparib",105% (inactive)
same,viability,"[9]; at 5 µM, OCI-C5x cells, with rucaparib 10 µM, 100% = cells with rucaparib alone",127% (inactive)
same,viability,"[9]; at 5 µM, OCI-C5x cells, without rucaparib",122% (inactive)
same,viability,"[9]; at 5 µM, OCI-P5x cells, with rucaparib 20 µM, 100% = cells with rucaparib alone",95.9% (active)
same,viability,"[9]; at 5 µM, OCI-P5x cells, without rucaparib",99.8% (active)
